Test results published in PubChem BioAssay (NCATS).
Inconclusive results are not listed. The source made the active and inactive calls. Calls follow the shape of the dose curve; as a rule, active = well fitted curve in the direction sought with a large enough effect; inconclusive = small, poorly fitted or top-dose-only effect, or another doubt; inactive = no such curve, though single readings can be large; an effect the other way counts as inactive or inconclusive.

Experiments:
KB-3-1 = experiment: Cytotoxic Profiling of Annotated Libraries Using Quantitative High-Throughput Screening (AID 1296008); details: Five cell lines viability, CellTiter-Glo ATP luminescence, 48-72 h; max response: hits give low values; also: nearly all actives have a fitted effect of over 60% in size; as to max response: % is scaled to controls: 0 for no effect and ±100 for the full control effect
Outline: (§1)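 Cells exposed to compounds for 48 or 72 hr at 37 degrees Celsius. Viability read as ATP-coupled luminescence with CellTiter-Glo after 10 min at room temperature.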

NIH3T3 [1] = experiment: as above; details: Five cell lines viability, CellTiter-Glo ATP luminescence, 48-72 h; max response: hits give low values
Outline: as §1

HEK293T [2] = experiment: qHTS assay to identify novel small-molecules to repurpose for Merkel cell carcinoma treatment (AID 1296009); details: MCC and control cell lines, CellTiter-Glo viability, 72 h; series mostly up to 44.8 µM; also: nearly all actives have a fitted effect of over 60% in size
Outline: (§2)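 Cells were incubated with compound for 72 hr at 37 degree celsius before CellTiter-Glo addition. Luminescence was normalized with no-cell wells as full cytotoxicity and DMSO as baseline.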

NIH3T3 [3] = experiment: as above; details: MCC and control cell lines, CellTiter-Glo viability, 72 h; at 44.8 µM (top of the series) unless noted
Outline: as §2

C33A = experiment: Primary qHTS to identify gynecologic anti-cancer compounds using libraries of approved drugs and bioactive compounds (AID 1345084); details: Gynecologic cancer cell panel viability, ATPlite luminescence, 48 h; series mostly up to 57.5 µM; also: % is scaled to controls: 0 for no effect and ±100 for the full control effect; nearly all actives have a fitted effect of over 55% in size
Outline: (§3)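 Cells, 1,000 per well, plated 16 h, then exposed 48 h at 37 C to compounds. Viability by ATPlite luminescence after 15 min at room temperature.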

CAOV3 = experiment: as above; details: Gynecologic cancer cell panel viability, ATPlite luminescence, 48 h; series mostly up to 57.5 µM
Outline: as §3

CASKI = experiment: as above; details: Gynecologic cancer cell panel viability, ATPlite luminescence, 48 h; series mostly up to 57.5 µM
Outline: as §3

Es-2 = experiment: as above; details: Gynecologic cancer cell panel viability, ATPlite luminescence, 48 h; series mostly up to 57.5 µM
Outline: as §3

HeLa = experiment: as above; details: Gynecologic cancer cell panel viability, ATPlite luminescence, 48 h; series mostly up to 57.5 µM
Outline: as §3

Hek293T [4] = experiment: as above; details: Gynecologic cancer cell panel viability, ATPlite luminescence, 48 h, control line for the selectivity index; series mostly up to 57.5 µM
Outline: as §3

JEG-3 = experiment: as above; details: Gynecologic cancer cell panel viability, ATPlite luminescence, 48 h; series mostly up to 57.5 µM
Outline: as §3

OV90 = experiment: as above; details: Gynecologic cancer cell panel viability, ATPlite luminescence, 48 h; series mostly up to 57.5 µM
Outline: as §3

PA-1 = experiment: as above; details: Gynecologic cancer cell panel viability, ATPlite luminescence, 48 h; series mostly up to 57.5 µM
Outline: as §3

CC(=O)O[C@H]1CC[C@@]2(CI)C(=CC[C@@H]3[C@@H]2CC[C@]2(C)[C@@H]([C@H](C)CCCC(C)C)CC[C@@H]32)C1
inactive: outcome (KB-3-1) | outcome (NIH3T3 [1]) | outcome (HEK293T [2]) inactive [at 9.27 µM] | outcome (NIH3T3 [3]) inactive [at 9.27 µM] | activity change, negative = cytotoxicity (C33A) 15% [at 11.6 µM] | activity change, negative = cytotoxicity (CAOV3) 9.25% [at 11.6 µM] | activity change, negative = cytotoxicity (CASKI) -2.47% [at 11.6 µM] | activity change, negative = cytotoxicity (Es-2) -1.33% [at 11.6 µM] | activity change, negative = cytotoxicity (HeLa) 10.9% [at 11.6 µM] | activity change, negative = cytotoxicity (Hek293T [4]) 4.14% [at 11.6 µM] | activity change, negative = cytotoxicity (JEG-3) -2.55% [at 11.6 µM] | activity change, negative = cytotoxicity (OV90) -2.38% [at 11.6 µM] | activity change, negative = cytotoxicity (PA-1) 22.4% [at 11.6 µM]

C[C@@H]1O[C@@H](O[C@H]2[C@H](O[C@H]3[C@H](O[C@H]4CC[C@@]5(C=O)C(CC[C@]6(C)C5CC=C5C7CC(C)(C)C[C@@H](O)[C@]7(C)CC[C@]56C)C4(C)C)O[C@H](C(=O)O)[C@@H](O)[C@@H]3O)OC[C@@H](O)[C@@H]2O)[C@H](O)[C@H](O)[C@H]1O (stereo partly drawn)
inactive: max response (KB-3-1) 7.57% | outcome (NIH3T3 [1]) | outcome (HEK293T [2]) inactive [at 9.27 µM] | outcome (NIH3T3 [3]) inactive [at 9.27 µM] | activity change, negative = cytotoxicity (C33A) 7.86% [at 11.6 µM] | activity change, negative = cytotoxicity (CAOV3) 38.3% [at 11.6 µM] | activity change, negative = cytotoxicity (CASKI) 0.905% [at 11.6 µM] | activity change, negative = cytotoxicity (Es-2) 9.36% [at 11.6 µM] | activity change, negative = cytotoxicity (HeLa) 2.37% [at 11.6 µM] | activity change, negative = cytotoxicity (Hek293T [4]) -7.04% [at 11.6 µM] | activity change, negative = cytotoxicity (JEG-3) 9.31% [at 11.6 µM] | activity change, negative = cytotoxicity (OV90) 6.53% [at 11.6 µM] | activity change, negative = cytotoxicity (PA-1) 13.9% [at 11.6 µM]

CC(C)CC1(C(=O)OCc2ccc(O[C@@H]3O[C@H](CO)[C@@H](O)[C@H](O)[C@H]3O)cc2)CC(=O)OC(C(=O)O)CC(=O)OCC2OC(O1)C(OC(=O)/C=C/c1ccc(O)cc1)C(O)C2O (stereo partly drawn)
inactive: max response (KB-3-1) 8.15% | outcome (NIH3T3 [1]) | outcome (HEK293T [2]) inactive [at 9.27 µM] | outcome (NIH3T3 [3]) inactive [at 9.27 µM] | activity change, negative = cytotoxicity (C33A) -0.106% [at 11.6 µM] | activity change, negative = cytotoxicity (CAOV3) 1.66% [at 11.6 µM] | activity change, negative = cytotoxicity (CASKI) -1.89% [at 11.6 µM] | activity change, negative = cytotoxicity (Es-2) 11.3% [at 11.6 µM] | activity change, negative = cytotoxicity (HeLa) 0% [at 11.6 µM] | activity change, negative = cytotoxicity (Hek293T [4]) 5.47% [at 11.6 µM] | activity change, negative = cytotoxicity (JEG-3) 1.44% [at 11.6 µM] | activity change, negative = cytotoxicity (OV90) -14.4% [at 11.6 µM] | activity change, negative = cytotoxicity (PA-1) -8.97% [at 11.6 µM]

Nc1nc(CC(=O)Nc2ccc(CCNCC(O)c3ccccc3)cc2)cs1 (stereo not drawn)
inactive: outcome (KB-3-1) | outcome (NIH3T3 [1]) | Potency (HEK293T [2]) | outcome (NIH3T3 [3]) | Potency (C33A) | Potency (CAOV3) | Potency (CASKI) | Potency (Es-2) | Potency (HeLa) | Potency (Hek293T [4]) | Potency (JEG-3) | Potency (OV90) | Potency (PA-1)

C=C1CC2C3(C)C(O)CC(=O)C(C)(C)C3C(OC(C)=O)C(OC(C)=O)C2(C)C2C(=O)OC(C)(C(=O)OC)C(=O)C12C (stereo not drawn)
inactive: max response (KB-3-1) 5.29% | outcome (NIH3T3 [1]) | Potency (HEK293T [2]) | outcome (NIH3T3 [3]) inactive [at 17.4 µM] | Potency (C33A) | Potency (CAOV3) | Potency (CASKI) | Potency (Es-2) | Potency (HeLa) | Potency (Hek293T [4]) | Potency (JEG-3) | Potency (OV90) | Potency (PA-1)

O=C(NCc1ccc(OC(F)(F)F)cc1)C1c2ccccc2C(=O)N1C1CCOCC1 (stereo not drawn)
inactive: outcome (KB-3-1) | outcome (NIH3T3 [1]) | Potency (HEK293T [2]) | outcome (NIH3T3 [3]) | Potency (C33A) | Potency (CAOV3) | Potency (CASKI) | Potency (Es-2) | Potency (HeLa) | Potency (Hek293T [4]) | Potency (JEG-3) | Potency (OV90) | Potency (PA-1)

CC(C)=CCCC1(C)Oc2cc3c(c4c2C2C(O4)C(C)(O)CCC21)CN(C(CCC(=O)O)C(=O)O)C3=O (stereo not drawn)
inactive: outcome (KB-3-1) | outcome (NIH3T3 [1]) | Potency (HEK293T [2]) | outcome (NIH3T3 [3]) inactive [at 17.4 µM] | Potency (C33A) | Potency (CAOV3) | Potency (CASKI) | Potency (Es-2) | Potency (HeLa) | Potency (Hek293T [4]) | Potency (JEG-3) | Potency (OV90) | Potency (PA-1)

COC(=O)C12C(=O)C(C)=C(O)C1(C)C(C)=CC1C34CCC(OC3=O)C(C)(C)C4CCC12C (stereo not drawn)
inactive: max response (KB-3-1) 6.41% | outcome (NIH3T3 [1]) | Potency (HEK293T [2]) | outcome (NIH3T3 [3]) inactive [at 17.4 µM] | Potency (C33A) | Potency (CAOV3) | Potency (CASKI) | Potency (Es-2) | Potency (HeLa) | Potency (Hek293T [4]) | Potency (JEG-3) | Potency (OV90) | Potency (PA-1)

C=C(C)[C@@H](C)[C@H]1O[C@]23C[C@]4(CO2)C(CCC2[C@@]5(C)CC[C@H](O[C@@H]6OC[C@H](O)[C@H](O[C@@H]7O[C@H](CO)[C@@H](O)[C@H](O)[C@H]7O)[C@H]6O[C@@H]6O[C@@H](CO)[C@H](O)[C@H]6O)C(C)(C)C5CC[C@]24C)C3[C@@](C)(O)[C@@H]1OC(C)=O (stereo partly drawn)
inactive: max response (KB-3-1) -3.84% | outcome (NIH3T3 [1]) | outcome (HEK293T [2]) inactive [at 9.27 µM] | outcome (NIH3T3 [3]) inactive [at 9.27 µM] | activity change, negative = cytotoxicity (C33A) 0.663% [at 11.6 µM] | activity change, negative = cytotoxicity (CAOV3) 12.4% [at 11.6 µM] | activity change, negative = cytotoxicity (CASKI) -5.16% [at 11.6 µM] | activity change, negative = cytotoxicity (Es-2) 4.13% [at 11.6 µM] | activity change, negative = cytotoxicity (HeLa) -18.1% [at 11.6 µM] | activity change, negative = cytotoxicity (Hek293T [4]) -2.35% [at 11.6 µM] | activity change, negative = cytotoxicity (JEG-3) 10.2% [at 11.6 µM] | activity change, negative = cytotoxicity (OV90) 2.63% [at 11.6 µM] | activity change, negative = cytotoxicity (PA-1) 20.8% [at 11.6 µM]

C=C(C(=O)OC)C1CCC2(C)C(O[C@@H]3O[C@H](CO)[C@@H](O)[C@H](O)[C@H]3O)CC(=O)C(C)C2C1O (stereo partly drawn)
inactive: outcome (KB-3-1) | outcome (NIH3T3 [1]) | Potency (HEK293T [2]) | outcome (NIH3T3 [3]) inactive [at 17.4 µM] | Potency (C33A) | Potency (CAOV3) | Potency (CASKI) | Potency (Es-2) | Potency (HeLa) | Potency (Hek293T [4]) | Potency (JEG-3) | Potency (OV90) | Potency (PA-1)

C[C@@H]1O[C@@H](O[C@H]2[C@H](OC(=O)[C@]34CCC(C)(C)C[C@H]3C3=CCC5[C@@]6(C)CC[C@H](O[C@@H]7O[C@H](CO[C@@H]8OC[C@H](O)[C@H](O)[C@H]8O)[C@@H](O)[C@H](O)[C@H]7O)C(C)(C)C6CC[C@@]5(C)[C@]3(C)C[C@H]4O)OC[C@@H](O)[C@@H]2O)[C@H](O)[C@H](O)[C@H]1O[C@@H]1OC[C@H](O)[C@H](O[C@@H]2OC[C@@H](O)[C@H](O)[C@H]2O)[C@H]1O (stereo partly drawn)
inactive: outcome (KB-3-1) | outcome (NIH3T3 [1]) | outcome (HEK293T [2]) inactive [at 9.27 µM] | outcome (NIH3T3 [3]) inactive [at 9.27 µM] | activity change, negative = cytotoxicity (C33A) 2.46% [at 6.55 µM] | activity change, negative = cytotoxicity (CAOV3) -15.5% [at 6.55 µM] | activity change, negative = cytotoxicity (CASKI) -13.2% [at 6.55 µM] | activity change, negative = cytotoxicity (Es-2) -2.02% [at 6.55 µM] | activity change, negative = cytotoxicity (HeLa) 18.3% [at 6.55 µM] | activity change, negative = cytotoxicity (Hek293T [4]) -6.63% [at 6.55 µM] | activity change, negative = cytotoxicity (JEG-3) -1.75% [at 6.55 µM] | activity change, negative = cytotoxicity (OV90) -10.8% [at 6.55 µM] | activity change, negative = cytotoxicity (PA-1) 1.4% [at 6.55 µM]
